# The whole screen tested about 63,000 compounds, of which about 1,100 (1.7%) were called active. The sample holds actives, similar compounds and a random draw of the others, so the mix is not that of the screen. Potency and affinity values are given separately. Values without a mark were called inactive.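 Rule for the calls: active = compounds whose percent cytotoxicity in the single-dose primary screen, scaled between solvent and toxic-drug controls, exceeds 50; inactive = the rest.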
# Test: viability loss of HPDE-C7K cells – cell-based, fluorescence, HTS, primary screen (AID 431);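 note: 0% = DMSO solvent wells and 100% = doxorubicin-treated wells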
# Conditions: HPDE-C7K KRASV12 cells, Alamar Blue viability, 48 h; at 10 µM; hits give high values
row,Compound,cytotoxicity
1,CSc1nc(N)nc(SCC(=O)c2ccc(C)cc2)c1C#N,-1%
2,O=C(OCC(=O)N1CCN(C(=O)c2ccco2)CC1)c1cc(=O)c2ccccc2o1,-1.9%
3,Cc1cccc(OCC(=O)Nc2cc(C)ccc2O)c1,-1.5%
4,CCNc1nc(SCC(=O)OC)nc(N2CCOCC2)n1,-13.2%
5,CC(C)OC(=O)CCC1(C(=O)O)CCC(=O)NC1 (configuration not stated),-7.1%
6,COc1cccc(-c2nnc3n2N=C(c2cccc(Br)c2)CS3)c1,-14.8%
7,NC(=O)CSc1nnc(CNc2ccc(F)cc2)n1CC1CCCO1 (configuration not stated),-7.7%
8,CC(C)(C)c1ccc(Cn2nnc3c(=O)[nH]c(C4CCN(C(=O)Cc5cccs5)CC4)nc32)cc1,8.5%
9,CCCCC(=O)Nc1nc(C)c(C(C)=O)s1,-0.2%
10,Cc1ccc2[nH]c3c(c2c1)CN(C(=O)CN1CCN(c2ccccc2F)CC1)CC3,22.5%
11,CC(=O)N1CCN(c2nc(CC(C)C)c3c(c2C#N)CCC3)CC1,2%
12,Cc1cc(C)cc(NC(=O)Cn2ncn3c(cc4ccccc43)c2=O)c1,-13.3%
13,Cc1ccc(Nc2nc(N)nc(CN3CCN(Cc4ccc5c(c4)OCO5)CC3)n2)c(C)c1,-5.2%
14,CCn1c2ccccc2c2cc(/C=N/n3cnnc3)ccc21,16.2%
15,Cc1ccc(S(=O)(=O)Nc2ccc3nc(N)sc3c2)cc1,4.4%
16,O=C(c1ccco1)N1CCN(c2ncnc3c2cnn3-c2ccccc2)CC1,-0.8%
17,Cc1cccc(S(=O)(=O)Nc2cccc(-c3cn4ccsc4n3)c2)c1,31.3%
18,Cc1ccc2[nH]c3c(N4CCN(Cc5ccc6c(c5)OCO6)CC4)ncnc3c2c1,34.4%
19,CCCN(CCC)C(=O)C1CCN(c2cc(C)nc3c(-c4ccc(OC)c(OC)c4)c(C)nn23)CC1,7.2%
20,COC(=O)c1ccc(CSc2nc3c(cnn3-c3ccc(F)cc3)c(=O)[nH]2)o1,1.7%
21,O=C(Nc1ccc(C(F)(F)F)cc1)C1CCCN1S(=O)(=O)c1cccc2cccnc12 (configuration not stated),16.9%
22,O=C(c1ccc(COc2ccc(Cl)cc2)o1)N1CCN(Cc2ccc3c(c2)OCO3)CC1,94.8% (active)
23,COC(=O)c1ccc(C)c(NS(=O)(=O)c2ccc3c(c2)OCCO3)c1,59.3% (active)

row,Compound,cytotoxicity
1,CCCOC(=O)c1[nH]c2c(c1C)C(=O)CC(c1ccc(OC)c(OC)c1)C2 (configuration not stated),-0.9%
2,CCOc1ccccc1NC(=O)CSc1nnnn1-c1ccc(C(=O)OC)cc1,0.9%
3,COc1cc(C(=O)Nc2ccccn2)cc(OC)c1OC,21.5%
4,CCCc1cc(C(=O)Cc2ccc(F)cc2)c(O)cc1O,80.9% (active)
5,COc1cccc(-c2nc(NC(C)C)c3ccccc3n2)c1O,42.1%
6,CN(C)CCCN1c2ccccc2CCc2ccccc21,20.3%
7,COc1ccc(C(=O)c2sc(NC(C)C)nc2N)cc1OC,-12.6%
8,Cc1ccc(S(=O)(=O)n2nc(OC(=O)c3c(-c4ccccc4Cl)noc3C)cc2N)cc1,73% (active)
9,Cc1c(NC(=O)c2ccccc2N)cccc1C(=O)O,6.3%
10,COc1cc2nc(-c3cccs3)oc(=O)c2cc1OC,9.6%
11,CCOc1ccc(-c2nc(N)ncc2-c2ccccc2)c(O)c1,8.3%
12,O=C(Nc1ccc(CN2CCCCC2)cc1)c1ccc(Br)o1,-24.8%
13,CCn1c(=N)c(C(=O)NCc2cccnc2)cc2c(=O)n3cccc(C)c3nc21,1.8%
14,COc1ccc(-n2nnnc2S(=O)(=O)CC(=O)N2CCCCC2)cc1,56.8% (active)
15,O=C(COc1ccc(Cl)cc1)NCc1nnc(SCC(=O)Nc2ccccc2)o1,-7.7%
16,O=C(CCCSc1nc2ccccc2s1)NCc1ccco1,5.8%
17,COc1cc(Cl)c(S(=O)(=O)n2cnc(C)c2)cc1Cl,4.1%
18,COc1cccc(C2=NOC(C(=O)NC(C)(C)C)C2)c1 (configuration not stated),0.2%
19,O=C(Cc1cn2ccsc2n1)Nc1nc2c(s1)CCCC2,23.2%
20,O=C(c1ccccc1)c1ccc(OCC(O)CN2CCOCC2)cc1 (configuration not stated),10.8%
21,Cc1ccc(CCNc2ccccc2)c[n+]1[O-],-10.6%
22,COc1cc(C2C(C#N)=C(C)NC3=C2C(=O)c2ccccc23)cc(OC)c1OC (configuration not stated),80.3% (active)
23,CN1CCN(C(c2cccnc2)c2ccc3cccnc3c2O)CC1 (configuration not stated),-15.1%

row,Compound,cytotoxicity
1,O=C(Nc1ccc2c(c1)OCCO2)C1CCCN(S(=O)(=O)c2cnc[nH]2)C1 (configuration not stated),-1.8%
2,CSC1=C(C#N)C(C)C2=C(CC(C)(C)CC2=O)N1 (configuration not stated),-15.4%
3,O=C(C1CCN(S(=O)(=O)c2cccnc2)CC1)N1CCN(C2CCCC2)CC1,-8.1%
4,CCCn1c(SCC(=O)c2cc(OC)ccc2OC)nc2c1c(=O)n(C)c(=O)n2C,8.2%
5,COc1ccc2cc(CN(CCc3ccccc3)Cc3nnnn3Cc3ccco3)c(=O)[nH]c2c1,33.5%
6,O=C1c2ccccc2-c2onc3ccc(NCCCn4ccnc4)c1c23,27.5%
7,COc1ccc(CCn2c(N)c(C#N)c3nc4ccccc4nc32)cc1OC,-1.9%
8,O=C(CSc1ncnc2ccccc12)N1CCCC1,-10.1%
9,O=C(Nc1cnn(Cc2ccc(Cl)cc2)c1)c1cnccn1,-2.7%
10,COc1ccccc1-c1nnc(Nc2nc3c(OC)cccc3s2)o1,56.1% (active)
11,O=C1CC(c2cccc(Cl)c2)Cc2nc(N3CCN(c4ccccc4)CC3)ncc21 (configuration not stated),61.6% (active)
12,CCCC(C(=O)NC1CCCC1)N(C(=O)Cn1nnc(-c2ccc(C)o2)n1)C1CCCC1 (configuration not stated),-0.4%
13,CCOC(=O)C1CCN(C(=O)c2ccc(Cl)c(Cl)c2)CC1,-6.5%
14,Cn1cc(S(=O)(=O)CC(=O)N2CCc3ccccc32)c2ccccc21,26.9%
15,CCOC(=O)Nc1sc(=S)n(C)c1C,-11.2%
16,COc1cc(-c2nnc(COc3ccc4ccccc4c3)o2)cc(OC)c1OC,36.9%
17,Fc1ccc(-c2nnc(SCc3ncc(-c4ccccc4)o3)n2CC2CCCO2)cc1 (configuration not stated),-17.5%
18,O=C1c2ccccc2C(=O)N1CCc1nc(-c2cccnc2)no1,-7.3%
19,CCCCNC(=O)C(C#N)c1nc2ccccc2nc1N1CCCC1 (configuration not stated),-16.3%
20,Cc1ccc(-c2cc(-c3cccc(F)c3)n[nH]2)c(O)c1,10.8%
21,O=C1c2oc3ccccc3c(=O)c2C(c2ccc(Br)cc2)N1c1ncccn1 (configuration not stated),5.4%
